Assay results as given in ChEMBL document CHEMBL3988442, “University of Dundee, Small-Polar-MMV Screening Library” (2021).
The campaign covered roughly 48,000 compounds. About 13,000 (27%) showed an effect of 50% or more. This is one part of the list.

These compounds were tested on Wolbachia pipientis (assay: Anti-Wolbachia Cell-Based Screen). Conditions: 5 µM.
Format: functional
Parameters: scale not given: in the data most compounds retested in dose-response had high values

Row | Compound | Percent Effect [%]
1 | c1cncc(NCCNC2CSCCSC2)c1 | 16.15
2 | CCN1C[C@H]2CCN(C(=O)C3CCCO3)CC[C@H]2S1(=O)=O (stereo partly specified) | -2.394
3 | O=C(O)c1csc(S(=O)(=O)Nc2cccc(OC(F)F)c2)c1 | -1.91
4 | Cc1n[nH]c(C)c1C1CCCN1C(=O)c1cc(Br)c[nH]1 (stereo unspecified) | 3.439
5 | Cn1ccnc1CN1CCC2(COCCN(Cc3ccsc3)C2)C1 (stereo unspecified) | 14.38
6 | COc1ncccc1CNC(=O)C1=NN(c2ccccc2)C(=O)CN1 | 17.13
7 | CN1C(=O)CCC12CCN(c1ccc(C#N)cn1)CC2.O=C(O)C(F)(F)F | 114
8 | Cn1c(CN2CCOC(CNc3cccnn3)C2)nnc1C1CC1 (stereo unspecified) | 105.6
9 | Cc1cnc(C)c(N2CCC(c3nccn3Cc3cscn3)CC2)n1 | 32.35
10 | Cc1ccccc1Cc1nc(CSc2nnc(N)n2C)no1 | 3.092
11 | CCc1ccc(O)c(C(=O)NC2CCN(C(=O)OC)CC2)c1 | 2.941
12 | O=C(c1cccnc1O)N1CCCN(c2cccnn2)CC1 | -5.126
13 | Cc1occc1CNC(=O)Nc1ccc2nc(N3CCOCC3)oc2c1 | -9.739
14 | CN(C)c1cc(CNC(=O)c2n[nH]c(=O)c3ccccc23)ccn1 | 128.9
15 | Cn1cnc2c1C(C(=O)N1CCCC1)N(CC1CC1)CC2.O=C(O)C(F)(F)F (stereo unspecified) | 6.577
16 | Cc1cc(O)cc(=O)n1CCCC(=O)Nc1n[nH]c2cccc(F)c12 | 106.9
17 | Cc1ccc2c(n1)N(CCN(C)C)CCN(Cc1c(C)noc1C)C2.O=C(O)C(F)(F)F.O=C(O)C(F)(F)F.O=C(O)C(F)(F)F | 11.23
18 | CC(C)(C)OC(=O)N1CSC[C@@H]1C(=O)NCc1ccncc1 | -9.296
19 | CNC(=O)CN1CC[C@H]2CN(C(=O)c3cccc(C)c3)C[C@H]2C1.O=C(O)C(F)(F)F | 104.9
20 | CN(C)S(=O)(=O)N1CC[C@]2(C[C@@H](OCc3ccccn3)CO2)C1.O=C(O)C(F)(F)F | -10.12
21 | Cc1ccc(O)c(CN2CCc3nc(-c4cccnc4)nc(O)c3C2)c1 | 101.6
22 | O=C(NCCn1ccnc1-c1cc2n(n1)CCCNC2)c1ccncc1 | -0.5813
23 | CN(Cc1ncc[nH]1)CC1CCOc2ccccc2C1 (stereo unspecified) | 5.15

Row | Compound | Percent Effect [%]
24 | Cc1nn(C)c(N(C)C)c1CNCc1ccc(C(=O)N(C)C)cc1 | 123.8
25 | COc1cccc(CN2CCC(Cc3cnc(CN(C)C)cn3)CC2)c1 | 111.9
26 | Cc1oncc1NS(=O)(=O)c1c[nH]c2ncccc12 | -22.29
27 | CS(=O)(=O)NC[C@H]1OC[C@@H]2CCN(CCc3ccccc3)C[C@@H]21.O=C(O)C(F)(F)F | 101.5
28 | Cc1ccc(C(=O)N(C)Cc2ccc(Br)o2)c(=O)[nH]1 | 131.8
29 | CCc1nc(CN2CCCN(C(=O)C(C)n3ccnc3)CC2)cs1 (stereo unspecified) | 0.184
30 | Cc1nnc(NC(=O)CN2CCc3nn(C)c(=O)cc3C2)s1 | 86.83
31 | CN1CC2(CCN(C(=O)c3ccc4nccnc4c3)CC2)CC1=O | -6.042
32 | COCCN1CCC(CNC(=O)C2(c3ccc(F)cc3)CCC2)CC1 | 107
33 | CCOCC1CCCN(C(=O)NCc2ccc(-c3ccn[nH]3)cc2)C1 (stereo unspecified) | 107.6
34 | O=C(O)C(F)(F)F.O=C([C@@H]1COC[C@H]2CN(c3ccncn3)C[C@H]21)N1CCCCO1 | -6.047
35 | Cc1cnn(CC2CCCCN2CC(=O)N(C)Cc2ccc(C)o2)c1 (stereo unspecified) | -2.749
36 | c1ncc2c(n1)CN(c1ncnc3[nH]ccc13)CC2 | 97.2
37 | N#CC1(C(=O)N2C[C@H]3CC[C@@H]2CN(Cc2ccncc2)C3)CCOCC1 | -3.393
38 | COCC(=O)N(Cc1cccc(C)c1)Cc1ccccc1OC | -10.99
39 | Cn1ccc(C(=O)NCc2ccccc2CN2CCCC2)cc1=O | 88.78
40 | CC(C)N(C)C(=O)C1CSCN1S(=O)(=O)c1cccs1 (stereo unspecified) | 24.99
41 | Cn1cc(Cl)c(C(=O)N2CCC(N3CCc4ccccc4C3)CC2)n1 | 3.443
42 | CC1CCN(C(=O)CSc2nc3c(cnn3CCO)c(=O)[nH]2)CC1 | 123.1
43 | O=C(NCC1CCOC1)c1ccc(-c2ccccc2)[nH]c1=O (stereo unspecified) | 96.09
44 | CN(Cc1cn2c(n1)CN(Cc1nccs1)CC2)Cc1ccco1.O=C(O)C(F)(F)F.O=C(O)C(F)(F)F | -16.64
45 | COc1ccc(CN(C)CC(=O)NC2(C)CCS(=O)(=O)C2)cc1F (stereo unspecified) | -5.934
46 | Cc1ncccc1CNC(CCO)C1CCCCC1 (stereo unspecified) | 3.816

Row | Compound | Percent Effect [%]
47 | O[C@@H]1C[C@@H](c2nc(-c3ccccc3)no2)N(Cc2cccnc2)C1 | 4.417
48 | CCC(Sc1ncc(CO)n1C)c1ccccc1 (stereo unspecified) | 5.427
49 | CCOc1ccnc(N2CCCN(c3nc(CC)ns3)CC2)n1 | 2.862
50 | Cc1ccc2c(c1)SCC(=O)N2CC(=O)N1CCCC1c1nccs1 (stereo unspecified) | 15.48
51 | Cc1cc(N(C)CCN(C)C)n2nc(C)cc2n1 | -8.762
52 | CN1C[C@@H](n2cnc(-c3ccccc3)c2-c2ncc[nH]2)C[C@H]1C(=O)O | -3.61
53 | Cc1cc(C)c2ncn(CCOCCO)c(=O)c2c1 | -8.527
54 | CCc1cc(N[C@H]2CCC[C@H]2CO)n2nccc2n1 | -20.55
55 | Cn1cncc1CNC1CC2(CCN(S(C)(=O)=O)CC2)c2ccccc21.O=C(O)C(F)(F)F (stereo unspecified) | -9.896
56 | COC(=O)CCNC(=O)c1c[nH]cc1-c1ccccc1OC | 1.896
57 | O=C(C[S+]([O-])Cc1cccc(F)c1)NC1CCCC1 (stereo unspecified) | -2.524
58 | CC(C)N1CCC(CNC(=O)CCc2cc(F)ccc2F)C1 (stereo unspecified) | 16.43
59 | O=C(C1CCOCC1)N1CC[C@H](O)[C@@H]1Cc1cccnc1 | 108.8
60 | Cc1ncsc1CN1CC2(CCCC2)CC1=O | -13.29
61 | Cc1noc(CNc2ccccc2N2CCCCC2)n1 | 5.096
62 | Cc1ccc(N(C)C2CCN(C(=O)c3ccsc3)CC2)nn1 | -0.5839
63 | CCC1(c2ccc(NS(=O)(=O)c3ccc(Cl)s3)cc2)CCC(=O)NC1=O (stereo unspecified) | 13.42
64 | N#Cc1ccc(CN2CCCN(C(=O)CCn3cncn3)CC2)cc1 | -4.749
65 | F[C@@H]1CN(CC2CC2)C[C@@H]1OCc1nc2ncccc2[nH]1 | -13.13
66 | COC(=O)N1CCCC(NC(=O)NCc2ccc(C)nc2)C1 (stereo unspecified) | 12.17
67 | COc1ccc(CN2CCN(Cc3nccn3C)C(C)C2)cc1F (stereo unspecified) | 3.11
68 | O=C(c1ccc2c(c1)CCCC2)N1CCOCC1c1ncon1 (stereo unspecified) | 4.25
69 | O=C(Cc1ccc2c(c1)CCO2)N1CCN(c2cnccn2)CC1 | -10.75

Row | Compound | Percent Effect [%]
70 | Cc1ccccc1CN(C)C(=O)CN1CCCCC1Cn1cncn1 (stereo unspecified) | 13
71 | CC(=O)c1cn(CC(=O)N2CCC(O)(CO)CC2)c2ccccc12 | -13.61
72 | COc1ccc(CN2C[C@@H](F)[C@@H](OCc3nc4ccccc4[nH]3)C2)cn1 | -8.557
73 | COc1ccccc1C(=O)Nc1ccc(OC2CCN(C)CC2)cc1 | -27.65
74 | O=C(O)C(F)(F)F.c1ccc(CN2Cc3nccn3CC(Cn3cncn3)C2)nc1 (stereo unspecified) | 98.39
75 | Cc1ccc(S(N)(=O)=O)cc1C(=O)NCC1Cc2ccccc2O1 (stereo unspecified) | 20.46
76 | CSc1ccc(C(=O)N(c2ccc(F)cn2)C2CCOCC2)o1 | 4.022
77 | CCn1cnnc1CNC(=O)N1CCC(C(=O)NC)CC1 | -5.598
78 | CCOCc1nc(N2CCOCC2)sc1C(=O)NCc1ccco1 | 132.8
79 | CCn1cnnc1C1CCN(C(=O)COc2ccccc2OC)CC1 | 7.042
80 | COc1ccc(CN2CCC3(CC(Nc4ccncn4)C3)C2)c(OC)c1 (stereo unspecified) | 2.421
81 | O=C(O)c1cc(N2C[C@H](NC(=O)C3CCOCC3)[C@@H](C3CC3)C2)ccn1 | -7.348
82 | NC(=O)C1CN(C(=O)Nc2ccccc2Oc2ccccc2Cl)CCO1 (stereo unspecified) | 94.62
83 | COC1CC2(CCN(Cc3nccn3C)CC2)C1.O=C(O)C(F)(F)F | 5.077
84 | Cc1ccccc1C(C)NC(=O)CN1CCN(Cc2ccc(Cl)s2)CC1 (stereo unspecified) | -0.8834
85 | c1cc(CN2CCC(c3ccncc3)CC2)cc(Cn2cccn2)c1 | -4.875
86 | Cc1cnn(CC2CCCN2C(=O)c2ccc(C(N)=O)cn2)c1 (stereo unspecified) | -6.228
87 | O=C(NCc1ccncc1)c1ccc(Cl)cc1F | 1.231
88 | COCC1c2nnn(C)c2CCN1C(=O)CCc1cccc(OC)c1 (stereo unspecified) | 104.7
89 | Cc1nc(CN2CCC(CNC(=O)C3(C#N)CCCC3)CC2)oc1C | -2.689
90 | CNS(=O)(=O)c1ccc(CNC(=O)c2ccccn2)cc1 | 0.2857
91 | c1cncc(OCCNC2Cc3ccccc3C2)c1 | 2.244
92 | Cc1nnc([C@H]2C[C@H]3OCC[C@H]3N(S(=O)(=O)N(C)C)C2)o1 | -11.67

Row | Compound | Percent Effect [%]
93 | Cc1nc(Nc2ccccn2)cc(N2CCN(S(C)(=O)=O)CC2)n1 | -12.78
94 | CC(C(=O)NCc1ccc2c(c1)OCCO2)n1cncn1 (stereo unspecified) | 116.3
95 | COCC(=O)NC[C@]12COC[C@H]1CN(c1ncc(F)cn1)C2.O=C(O)C(F)(F)F | -9.196
96 | CN(C)CC1CN(Cc2cccc(C#N)c2)Cc2nccn2C1.O=C(O)C(F)(F)F.O=C(O)C(F)(F)F (stereo unspecified) | 95.93
97 | CN1CCN(Cc2ccccc2Oc2ccc(C(N)=O)cn2)CC1 | -9.578
98 | O=C(CCc1ccccc1Br)NCC(=O)NCc1ccccc1 | 2.467
99 | CNc1nc(C)c(C(=O)NCC(C)(C)N2CCCCC2)s1 | 51.74
100 | Cc1noc(C)c1S(=O)(=O)N1CCC(Oc2cnccn2)CC1 | 11.35
101 | Cc1ccc(C2CSCCN2CC(=O)N2CCOCC2)cc1 (stereo unspecified) | 2.726
102 | Cc1nc(C2CCCN(C(=O)c3cnn(C(C)(C)C)c3)C2)no1 (stereo unspecified) | 1.32
103 | O=C(c1cccc(F)c1)N1C[C@@H](CN2CCCCC2)[C@@H](CO)C1 | 0.9976
104 | CC(C)[C@H]1CN(c2ccncc2)C[C@@H]1NS(=O)(=O)N(C)C | 113.1
105 | CCC1CN(C(=O)c2cc(CN(C)CCc3ccccc3)on2)CCO1 (stereo unspecified) | -31.04
106 | Cc1cc(C(=O)N2CCC3(C2)CN(c2cccnc2)C(=O)CN3C)[nH]n1.O=C(O)C(F)(F)F.O=C(O)C(F)(F)F (stereo unspecified) | 112
107 | COCC(=O)N1CCC2(CC1)CC(N1CCN(C)CC1)CO2 (stereo unspecified) | -3.796
108 | Cc1cnn(CC2CCCN2C(=O)c2ccc3cc[nH]c3c2)c1 (stereo unspecified) | 7.467
109 | Cc1cc(Cn2cncc(Br)c2=O)on1 | 0.4664
110 | O=C(Cn1ccc2ccccc21)Nc1cc(N2CCOCC2)ncn1 | -11.42
111 | Cn1cc(CN2CCO[C@H]3CN(Cc4ccco4)C[C@H]32)cn1 | -13.96
